Compound activity as filed in PubChem BioAssay.
HPGD block: qHTS Assay for Inhibitors of HPGD (15-Hydroxyprostaglandin Dehydrogenase). 15-hydroxyprostaglandin dehydrogenase [NAD(+)] (Homo sapiens), P15428. purified HPGD, NADH fluorescence kinetic, PGE2 substrate. Potency, µM, actives largely listed as inhibitors. actives 4.3% (n = 150,000)
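NADH formation kinetics: reaction with 30 uM PGE2 and 1 mM NAD+ (final), 20 nM enzyme, Tris-HCl pH 8 with Tween 20, after 15 min compound preincubation at room temperature. Fluorescence change, last versus first of five reads.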
HTT aggregate: qHTS Multiplex Assay to Identify Dual Action Probes in a Cell Model of Huntington: Aggregate Formation (GFP); actives 1.1% (n = 220,000); Potency, µM (top dose mostly 46.1 µM), hits mostly inhibitors; AID 1688, 2009; PC12 HttQ103-GFP aggregates, Acumen cytometry, 40 h; active = well fitted curve in the direction sought with a large enough effect; inconclusive = small, poorly fitted or top-dose-only effect, or another doubt; inactive = no such curve, though single readings can be large; an effect the other way counts as inactive or inconclusive; note: nearly all actives have a fitted effect of over 60% in size
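Steps: seed 1500 PC12 HTTQ103-GFP cells/well; add tebufenozide, 100 nM final; add compound titration; add ATPLite reagent; quantify GFP aggregates by laser scanning cytometry.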
HTT cytoprotect: qHTS Multiplex Assay to Identify Dual Action Probes in a Cell Model of Huntington: Cytoprotection (ATP); PC12 HTT-Q103 induced, cytoprotection, ATP luminescence, 40 h; Potency, µM (doses to about 56.4 µM), actives largely listed as activators; actives 0.14% (n = 230,000); AID 1471, 2008; active = well fitted curve in the direction sought with a large enough effect; inconclusive = small, poorly fitted or top-dose-only effect, or another doubt; inactive = no such curve, though single readings can be large; an effect the other way counts as inactive or inconclusive; note: nearly all actives have a fitted effect of over 45% in size
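ATP quantification (ATPlite) reports survival of PC12 cells in which tebufenozide, 100 nM final, switches on Htt exon 1 with 103 glutamines linked to GFP; compounds are titrated.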
PNC assembly inh: High Content Assay for Compounds that inhibit the Assembly of the Perinucleolar Compartment; actives 3.1% (n = 140,000); AID 2417, 2010; PC3M PTB-GFP, PNC prevalence imaging, 16 h; active compounds read low; activity change (PNC), negative = inhibition, % at 10 µM;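 active = readout at or below -70, meaning at least 70% loss of cells showing the perinucleolar compartment, a nuclear body marking cancer cells; inconclusive = readout between -30 and a set limit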
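PC3M cells stably expressing PTB-GFP, 750–1000 cells/well, treated 16 h at 37 °C with compound (23 nl of library stock), in duplicate. After paraformaldehyde fixation and Hoechst stain, imaged at 20x; PNC prevalence scored by image analysis.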
GoLoco inh red: qHTS Assay for Inhibitors of RGS12 GoLoco Motif Activity (Red Fluorophore) | Gai1:RGS12 GoLoco peptide FP, rhodamine, 10 min | Potency, µM (series often up to 61.6 µM), actives largely listed as inhibitors | actives 0.44% (n = 230,000) | AID 880, 2007; active = well fitted inhibition curve with a large enough effect, not every such curve was filed as active; inactive = no such curve, though single readings can be large or run the other way; note: nearly all actives have a fitted effect of over 30% in size
ALDH1A1 inh: qHTS Assay for Inhibitors of Aldehyde Dehydrogenase 1 (ALDH1A1). Aldehyde dehydrogenase 1A1 (Homo sapiens), P00352. Purified ALDH1A1, NADH fluorescence, propionaldehyde substrate. Potency, µM (doses to about 75.3 µM), actives largely listed as inhibitors. actives 7.3% (n = 220,000). AID 1030, 2008
Target sequence (P00352 whole entry, looked up): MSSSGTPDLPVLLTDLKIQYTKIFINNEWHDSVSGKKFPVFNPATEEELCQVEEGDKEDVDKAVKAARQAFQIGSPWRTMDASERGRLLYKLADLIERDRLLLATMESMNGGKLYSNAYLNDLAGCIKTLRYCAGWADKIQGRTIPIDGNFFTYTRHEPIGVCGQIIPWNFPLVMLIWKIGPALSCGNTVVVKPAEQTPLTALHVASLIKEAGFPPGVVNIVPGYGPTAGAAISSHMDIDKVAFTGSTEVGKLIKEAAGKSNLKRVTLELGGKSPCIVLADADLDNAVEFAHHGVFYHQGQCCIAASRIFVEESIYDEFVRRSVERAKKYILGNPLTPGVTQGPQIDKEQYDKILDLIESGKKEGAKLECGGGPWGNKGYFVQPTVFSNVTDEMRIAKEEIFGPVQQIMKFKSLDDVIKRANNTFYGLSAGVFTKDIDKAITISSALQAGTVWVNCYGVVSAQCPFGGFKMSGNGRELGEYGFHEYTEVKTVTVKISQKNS
Of the large screens only hits and unclear results are named; the others gave an inactive call. Rows were chosen to be rich in hits. Some 11% of all compounds tested hit in one or more screens of this group. Unless noted, calls come from the whole dose curve; as a rule, active = well fitted inhibition curve with a large enough effect (not every such curve was filed as active); inconclusive = small, poorly fitted or top-dose-only effect, or another doubt; inactive = no such curve, though single readings can be large or run the other way.

O=[N+]([O-])c1cccc(C2=N[C@@H](Cc3ccccc3)CO2)c1	ALDH1A1 inh inconclusive (no result: HTT aggregate, PNC assembly inh)
O=C(c1cccs1)N1CCN(S(=O)(=O)c2ccc(F)cc2)CC1	none (no result: HPGD block, HTT aggregate, HTT cytoprotect, PNC assembly inh)
CCOCCCNC(=O)C(c1ccc(C)cc1)N(Cc1ccc2c(c1)OCO2)C(=O)CNC(C)=O (centres undefined)	PNC assembly inh -100
Cc1cccc(CNc2cc(-c3ccc(C(=O)N(C)C)cc3)ncn2)c1	HPGD block inconclusive, ALDH1A1 inh inconclusive (no result: HTT aggregate, PNC assembly inh)
O=C(O)CSc1ccc(Oc2ccc(SCC(=O)O)cc2)cc1	ALDH1A1 inh 13µM (no result: HPGD block, PNC assembly inh)
Cc1nc(N2CCOCC2)nc(N2CCCCC2)c1[N+](=O)[O-]	PNC assembly inh inconclusive, ALDH1A1 inh 15.8µM
CN=c1scc(-c2cccs2)n1/N=C/c1ccccc1O	HPGD block inconclusive
COc1cccc(OC)c1C(=O)N1CCN(Cc2ccncc2)CC1	ALDH1A1 inh 14µM
O=C(c1ccc(S(=O)(=O)c2ccccc2)cc1)N1CCc2ccccc2C1	HPGD block 18µM
CCCc1c(C)nn(-c2ncccc2[N+](=O)[O-])c1C	none (no result: HPGD block, PNC assembly inh)
O=C(NC(=S)NNC(=O)c1ccccc1F)c1cccnc1	ALDH1A1 inh 7.08µM (no result: HPGD block, PNC assembly inh)
O=C1[C@H]2CCn3c(=O)n(-c4ccccc4)c(=O)n3[C@H]2[C@H](O)[C@H]2O[C@@H]12	none (no result: HPGD block, HTT aggregate, PNC assembly inh, GoLoco inh red)
CCOC(=S)N/C(=N\S(C)(=O)=O)c1ccccc1	none (no result: HPGD block, PNC assembly inh, ALDH1A1 inh)
CC(=O)Nc1cccc(NC(C)=O)n1	PNC assembly inh -118.9
CN(C)c1ccc(CN(C(=O)COc2ccc(F)cc2)C2CCS(=O)(=O)C2)cc1 (centres undefined)	ALDH1A1 inh inconclusive
COC(=O)[C@@H]1C[C@@H]2CC[C@@H](O)C[C@@H]2N1Cc1ccc(C)s1	none (no result: HTT aggregate, PNC assembly inh)
CCOC(=O)C1CCN(S(=O)(=O)c2ccc(C(C)=O)cc2)CC1	PNC assembly inh -100
Cc1ccc(-c2csc(NC(=O)c3ccc(-c4ccccc4)cc3)n2)o1	HPGD block inconclusive, HTT aggregate inconclusive, ALDH1A1 inh 20µM
CCOC(=O)C1CCN(C(=S)Nc2ccc(C)cc2)CC1	none (no result: HPGD block, PNC assembly inh)
CC#CCN(CC#CC)S(=O)(=O)c1ccc(S(=O)(=O)N2CCOCC2)cc1	PNC assembly inh -105
Cc1ccc(NC(=O)NCCN2C(=O)C3C4C=CC(C4)C3C2=O)cc1 (centres undefined)	ALDH1A1 inh 10µM
COc1ccc(C2CC(c3ccc4ccccc4c3)=NN2C(=O)CNC2CCCCC2)cc1 (centres undefined)	none (no result: HPGD block, PNC assembly inh)
O=[N+]([O-])c1ccc(Oc2cccc(Br)c2)c2ccncc12	ALDH1A1 inh inconclusive
NCCO	ALDH1A1 inh inconclusive (no result: HTT aggregate, PNC assembly inh)
Cc1cc(NC(=O)c2cccc(S(=O)(=O)N3c4ccccc4CC3C)c2)no1 (centres undefined)	none (no result: HPGD block, PNC assembly inh, ALDH1A1 inh)
Cc1ccc(NC(=O)c2ccccc2NS(=O)(=O)c2ccc(F)cc2)cc1S(=O)(=O)N1CCCCC1	HPGD block inconclusive, HTT aggregate 2.51µM, PNC assembly inh inconclusive, ALDH1A1 inh inconclusive
COc1ccc(C2CC(c3ccc(Br)cc3)=NN2C(=S)Nc2ccccc2)cc1 (centres undefined)	ALDH1A1 inh 11µM (no result: HPGD block, HTT cytoprotect, PNC assembly inh)
CCOc1ccc2c(c1)OC(c1ccc(OC)cc1)(C(F)(F)F)NC2=O (centres undefined)	PNC assembly inh -91.9
C[C@H](NC(=O)c1nc[nH]c1C(=O)N[C@@H](Cc1ccccc1)C(=O)OCc1ccccc1)c1ccccc1	ALDH1A1 inh 5.01µM (no result: HPGD block, PNC assembly inh)
COc1cccc(C(=O)N2CCN(C(=O)c3cccc(F)c3)CC2)c1	ALDH1A1 inh inconclusive
O=S(=O)(c1ccc2c(c1)OCCO2)N(Cc1ccc(F)cc1)Cc1nnc(-c2cccs2)o1	HPGD block 4.5µM, ALDH1A1 inh 4µM
CCCCNN	none (no result: HTT aggregate, PNC assembly inh)
O=C(CC1CS(=O)(=O)CC1CC(=O)Oc1ccccc1F)Oc1ccccc1F (centres undefined)	ALDH1A1 inh 7.08µM (no result: HTT cytoprotect)
O=C(Nc1cccc(S(=O)(=O)N2CCCCC2)c1)c1ccccc1NS(=O)(=O)c1ccc(F)cc1	HPGD block inconclusive, ALDH1A1 inh inconclusive
O=C(NCCN1C(=O)C2C3C=CC(C3)C2C1=O)NCc1ccccc1 (centres undefined)	ALDH1A1 inh inconclusive
